Results on 30 molecules are retold here after PubChem BioAssay (NCATS).

For assay [1] the following is noted: Ebola virus entry reporter assay, green channel fluorescence. (In general: A reporter such as luciferase makes a cellular process visible.)
The conditions of assay [2]: Ebola virus entry cell assay, ratio channel.
The conditions of assay [3]: Ebola virus entry assay, blue channel (ratio component).
Assay [4] can be described thus: qHTS assay for measurement of the activity of small molecule inhibitors on Zika virus induced Caspase-3 activity in human iPSC derived neural progenitor cells (hNPCs) (AID 1224857). Further: nearly all actives have a fitted effect of over 65% in size. The conditions noted are these: hNPCs ZIKV-induced caspase-3/7, Caspase-Glo luminescence, 6 h; series mostly up to 45.7 µM. Put shortly:
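After overnight (16–20 h) culture at 350 cells/well, hNPCs get compound, then ZIKV 2 FFU/cell one hour later. Six hours on, Caspase-Glo 3/7 is added and luminescence measured.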
In general terms: qHTS replaces the single test concentration by a dilution series.

The nature of assay [5]: qHTS assay for measurement of the activity of small molecule inhibitors on Zika virus induced Caspase-3 activity in human astrocytoma cells (AID 1224859). The conditions noted are these: SNB-19 ZIKV-induced caspase-3/7, luminescence, 6 h; series mostly up to 45.7 µM. The method in brief:
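Inhibition of Zika-induced caspase-3/7 activity: SNB-19 cells, 1 h compound pretreatment, ZIKV 2 FFU/cell for 6 h at 37 C, Caspase-Glo luminescence read-out.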

Records with an inconclusive call do not appear. For some assays here: Entries with a potency or affinity are not part of this list. Active and inactive are the calls of the source.

For the molecule `O=C1Nc2ccc(Cl)cc2C(c2ccccc2Cl)=NC1O` (centres undefined), the call in assay [1] and in assay [2] was inactive.

For `CN[C@H](CC(C)C)C(=O)N[C@H]1C(=O)N[C@@H](CC(N)=O)C(=O)N[C@H]2C(=O)N[C@H]3C(=O)N[C@H](C(=O)N[C@@H](C(=O)O)c4cc(O)cc(O)c4-c4cc3ccc4O)[C@H](O)c3ccc(c(Cl)c3)Oc3cc2cc(c3O[C@@H]2O[C@H](CO)[C@@H](O)[C@H](O)[C@H]2O[C@H]2C[C@](C)(N)C(O)[C@H](C)O2)Oc2ccc(cc2Cl)[C@H]1O` (some centres undefined), the outcome in assay [1] and in assay [2] was inactive.

Turning to `CCCCC(=O)N(Cc1ccc(-c2ccccc2-c2nn[nH]n2)cc1)[C@@H](C(=O)O)C(C)C`, the result in assay [1] and in assay [2] was inactive.

Consider `CC(C)NC(C)C`, for which the result in assay [3], in assay [4] and in assay [5] was inactive.

`c1ccc(CN2CCNCC2)cc1`: the result in assay [3], in assay [4] and in assay [5] was inactive.

For `CC(C(=O)c1ccccc1)N(C)C` (centres undefined), the outcome in assay [3], in assay [4] and in assay [5] was inactive.

On to `O=c1[nH]oc2c1CCNC2`, for which the result in assay [3], in assay [4] and in assay [5] was inactive.

`CCCCC(C)(O)C/C=C/[C@H]1[C@H](O)CC(=O)[C@@H]1CCCCCCC(=O)OC` (some centres undefined): the outcome in assay [1] and in assay [2] was inactive.

With `C[C@]12CC[C@@H]3c4ccc(OC(=O)N(CCCl)CCCl)cc4CC[C@H]3[C@@H]1CC[C@@H]2O`, the result in assay [3], in assay [4] and in assay [5] was inactive.

For `O=C1c2ccccc2C(=O)C1C(=O)C(c1ccccc1)c1ccccc1`, the result in assay [3], in assay [4] and in assay [5] was inactive.

With `O=c1oc2ccccc2c(O)c1Cc1c(O)c2ccccc2oc1=O`, the outcome in assay [3], in assay [4] and in assay [5] was inactive.

The term AC50 denotes the concentration giving half of the maximal activity seen. For `CN=C1CN(O)C(c2ccccc2)=c2cc(Cl)ccc2=N1`, the result in assay [1] was inactive. The half-maximal activity concentration (AC50) in assay [2] was 12.6 µM (active).

In the case of `CC(C)(C)NC(=O)[C@@H]1C[C@@H]2CCCC[C@@H]2CN1C[C@@H](O)[C@H](Cc1ccccc1)NC(=O)[C@H](CC(N)=O)NC(=O)c1ccc2ccccc2n1`, the call in assay [1] and in assay [2] was inactive.

With `CCCCCCCN(CC)CCCC(O)c1ccc(NS(C)(=O)=O)cc1` (centres undefined), the outcome in assay [1] and in assay [2] was inactive.

As for `C=C(C)[C@H]1CN[C@H](C(=O)O)[C@H]1CC(=O)O`, the result in assay [3], in assay [4] and in assay [5] was inactive.

For `CCC(=O)NCCC1CCc2ccc3c(c21)CCO3` (centres undefined), the outcome in assay [1] and in assay [2] was inactive.

In the case of `Clc1ccc2c(c1)C(c1ccccc1)=NCc1nncn1-2`, the result in assay [1] and in assay [2] was inactive.

On to `C=CCC1(C(C)CC)C(=O)NC(=O)NC1=O` (centres undefined), for which the outcome in assay [3], in assay [4] and in assay [5] was inactive.

As to `C#CCC(Cc1cnc2nc(N)nc(N)c2n1)c1ccc(C(=O)N[C@@H](CCC(=O)O)C(=O)O)cc1` (some centres undefined), the molecule was classed as inactive in assay [1] and in assay [2].

Turning to `CCC(=O)OC(OP(=O)(CCCCc1ccccc1)CC(=O)N1C[C@H](C2CCCCC2)C[C@H]1C(=O)O)C(C)C` (some centres undefined), the outcome in assay [1] and in assay [2] was inactive.

Consider `CCCOC(=O)c1cncn1C(C)c1ccccc1` (centres undefined), for which the result in assay [3], in assay [4] and in assay [5] was inactive.

Regarding `CC(C)[C@H]1C(=O)N2CCC[C@H]2[C@]2(O)O[C@](NC(=O)[C@@H]3C[C@@H]4c5cccc6[nH]cc(c56)C[C@H]4N(C)C3)(C(C)C)C(=O)N12`, the call in assay [1] and in assay [2] was inactive.

Regarding `CC(Cc1ccccc1)NCCn1cnc2c1c(=O)n(C)c(=O)n2C` (centres undefined), the result in assay [3], in assay [4] and in assay [5] was inactive.

With `C=CC(N)CCC(=O)O` (centres undefined), the molecule was classed as inactive in assay [1] and in assay [2].

In the case of `CCC(C)(C)c1ccc(O)cc1`, the result in assay [3], in assay [4] and in assay [5] was inactive.

With `CC(C)CN(C[C@@H](OP(=O)(O)O)[C@H](Cc1ccccc1)NC(=O)O[C@H]1CCOC1)S(=O)(=O)c1ccc(N)cc1`, the molecule was called inactive in assay [1] and in assay [2].

Take `NC(=O)c1cc([N+](=O)[O-])cc([N+](=O)[O-])c1`: the outcome in assay [3], in assay [4] and in assay [5] was inactive.

`CC(=O)NCCCS(=O)(=O)O`: the molecule was classed as inactive in assay [1] and in assay [2].

Take `CC(=O)NC1CCSC1=O` (centres undefined): the result in assay [3], in assay [4] and in assay [5] was inactive.

Regarding `CNC(C)[C@@H]1CC[C@@H](N)[C@@H](O[C@H]2[C@H](O)[C@@H](O[C@H]3OC[C@](C)(O)[C@H](NC)[C@H]3O)[C@H](N)C[C@@H]2N)O1` (some centres undefined), the result in assay [1] and in assay [2] was inactive.
